# Reference: PubChem BioAssay (NCATS)
# Values joined by “and” are separate entries in the source; they are usually repeats but may differ in a detail not shown here. Identical values can stand only once. A number with no mark means an inactive call. Results filed as inconclusive are left out. Where a call stands in place of a potency, no number is given. Active and inactive are the calls of the source. Unless noted, calls come from the whole dose curve; as a rule, active = well fitted curve in the direction sought with a large enough effect; inconclusive = small, poorly fitted or top-dose-only effect, or another doubt; inactive = no such curve, though single readings can be large; an effect the other way counts as inactive or inconclusive.
# Tests used:
# [1] = qHTS assay for small molecule disruptors of the mitochondrial membrane potential - 1 hr assay (AID 651754; calls by dose curve; note: nearly all actives have a fitted effect of over 35% in size; note: potency is the fitted concentration of half-maximal effect)
# Procedure, shortened: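 HepG2, 2,000 cells/well, overnight attachment; cpd or DMSO 1 hr, 37C/5% CO2; Mito-MPS dye 30 min, 37C; fluorescence monomer (490/535) and aggregate (540/590).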
# [2] = qHTS assay for small molecule disruptors of the mitochondrial membrane potential - 5 hr assay (AID 651755; calls by dose curve; note: nearly all actives have a fitted effect of over 40% in size; note: potency is the fitted concentration of half-maximal effect)
# Procedure, shortened: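 HepG2 cells, attached overnight at 37C, were exposed to compound or DMSO for 5 hr at 37C, 5% CO2. Mito-MPS dye was then added for 30 min, and fluorescence read at 490/535 nm (monomers) and 540/590 nm (aggregates).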
# [3] = molecular target: Tumor necrosis factor (Homo sapiens) (UniProt P01375); assay: qHTS assay to identify small molecules that stimulate Tumor Necrosis Factor-alpha (TNF-alpha) secretion (AID 651757; active = well fitted curve in the direction sought with a large enough effect in the signal ratio; the % refers to the signal ratio)
# Procedure, shortened: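 Read-out is HTRF, a TR-FRET sandwich of cryptate- and XL665-labeled anti-TNF-alpha antibodies detecting cytokine secreted by THP-1 cells. Cells had been incubated with test compounds at 37 C for 17 hrs beforehand.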
# [4] = qHTS assay for environmental chemicals that activate the Aryl hydrocarbon Receptor (AhR) signaling pathway (AID 651777); conditions: 1A2-DRE human hepatoma cells, luciferase, 24 h; stronger effect = higher value; note: nearly all actives have a fitted effect of over 15% in size
# Procedure, shortened: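 Human hepatoma 1A2-DRE cells, stably carrying a dioxin response element and CYP1A2 promoter driving luciferase, were exposed to compounds for 24 hr at 37 C and 5% CO2. Luciferase signal was then read after 30 min One-Glo at room temperature.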
# [5] = molecular target: Peroxisome proliferator-activated receptor alpha (Homo sapiens) (UniProt Q07869); assay: qHTS assay for small molecule agonists of the peroxisome proliferator-activated receptor alpha (PPARalpha) signaling pathway (AID 651778); conditions: PathHunter PPARalpha complementation, chemiluminescence, 6 h; max response: stronger effect = higher value
# Procedure, shortened: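 Cells plated at 2,000/well and held overnight at 37 C, 5% CO2, then compound added by pin tool for 6 hr; after PathHunter detection reagent and 60 min at room temperature, chemiluminescence from enzyme complementation was read.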
# [6] = molecular target: Nuclear receptor ROR-gamma (Homo sapiens) (UniProt P51449); assay: qHTS assay for small molecule antagonists of the retinoid-related orphan receptor gamma (ROR-gamma) signaling pathway (AID 651802); note: nearly all actives have a fitted effect of over 60% in size; note: potency is the fitted concentration of half-maximal effect
# Procedure, shortened: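 CHO, TET-inducible ROR + RORE-LUC reporter, 1536-well qHTS. Compound pinned, doxycycline added, 16hr 37C/5% CO2. ONE-Glo, 30 min RT, luminescence; signal drop scored as antagonism.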
# [7] = qHTS assay for small molecule agonists of the antioxidant response element (ARE) signaling pathway measured by Nrf2-dependant transcriptional activity (AID 720636; active = well fitted curve in the direction sought with a large enough effect in the repeat runs; an effect the other way counts as inactive or inconclusive)
# Procedure, shortened: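 ARE-luc HepG2 cells carrying an Nrf2-responsive luciferase reporter were plated in medium with 1% dialyzed FBS, left 6 hr at 37 C to attach, then exposed to compound for 16 hr. Luciferase luminescence was read after ONE-Glo addition.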
# [8] = qHTS assay for small molecule antagonists of the retinoid-related orphan receptor gamma (ROR-gamma) signaling pathway - cell viability counter screen (AID 720652; active = well fitted curve in the direction sought with a large enough effect in the repeat runs; an effect the other way counts as inactive or inconclusive;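 note: compound exposure lasted 16 hr before ATP read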; note: potency is the fitted concentration of half-maximal effect)
# Procedure, shortened: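 Luminescence from CellTiter-Glo after 30 min at room temperature reported cellular ATP as the cytotoxicity measure. Cells were the CHO reporter line with doxycycline-induced ROR-gamma expression, exposed to compound for 16 hr at 37 C.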
# [9] = qHTS assay for small molecule agonists of the antioxidant response element (ARE) signaling pathway measured by Nrf2-dependant transcriptional activity - cell viability counter screen (AID 720653; active = well fitted curve in the direction sought with a large enough effect in the repeat runs; an effect the other way counts as inactive or inconclusive; note: potency is the fitted concentration of half-maximal effect); conditions: ARE-bla HepG2 viability, CellTiter-Glo ATP luminescence, 16 h; max response: stronger effect = lower value
# Procedure, shortened: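 ARE-bla HepG2 cells (2,000/well) rested 5 hrs at 37C/5% CO2, then exposed to compounds in DMSO for 16 hrs. Viability was read in the same wells as intracellular ATP by luminescence, 30 min at room temperature after reagent addition.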
# [10] = qHTS Assay for Identifying Gametocytocidal Compounds (AID 743244); note: potency is the fitted concentration of half-maximal effect;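 for max response: actives lower the fluorescent signal which means gametocytes are killed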; conditions: P. falciparum 3D7 stage III-V gametocytes, alamarBlue, 72 h; max response: stronger effect = lower value
# Procedure, shortened: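 In this qHTS viability screen, late-stage 3D7 gametocytes are incubated with compound for 72 h, then with alamarBlue for 24 h; reduced resorufin fluorescence marks killing.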
# [11] = qHTS assay for cell viability of HEK293 cells (AID 743288); conditions: ATP luminescence (CellTiter-Glo), 18 h; max response: stronger effect = lower value; note: nearly all actives have a fitted effect of over 50% in size; note: potency is the fitted concentration of half-maximal effect
# Procedure, shortened: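 HEK293 parental, 2,000 cells/well; ≥5 h pre-incubation 37 C; pintool compound addition; 18 h, 37 C; CellTiter-Glo 30 min RT; luminescence read.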
# [12] = qHTS for compounds that reverse cellular toxicity of Amyloid beta (A-beta) peptide in yeast: LOPAC Validation Assay (AID 720559)
# Procedure, shortened: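 Medium dispensed, compounds pinned, A-beta yeast suspension added; plates held at 30 C for 48 hr; absorbance measured at 600 nm to gauge growth; values scaled between DMSO and FeCl3/clioquinol (equimolar) controls.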
# [13] = qHTS for Activators of Parkin Expression: LOPAC Validation Assay (NLuc Reporter) (AID 720572)
# Procedure, shortened: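 Neuronal line stably carrying a FLuc/NLuc coincidence reporter under the Parkin promoter, seeded 24 h, then dosed in 7-point series for 24 h at 37 C. NLuc luminescence read after FLuc; normalized to DMSO and positive control (100%).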
# [14] = molecular target: T1, Hexokinase-4 (Homo sapiens) + Glucokinase regulatory protein (Homo sapiens) (UniProt P35557+Q14397); assay: qHTS assay for inhibitors of recombinant human GCK-GKRP interaction: Diaphorase-coupled assay (AID 743205)
# Procedure, shortened: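 25 mM Hepes pH 7.6, 5 mM glucose, 0.4 mM ATP, 4 U/ml G6PDH; 10 nM each GST-GCK/FLAG-GKRP. Kinetic fluorescence read, 1/min × 30 min. Normalized: DMSO ± enzyme = max/min.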
# [15] = molecular target: T1, Hexokinase-4 (Homo sapiens) + Glucokinase regulatory protein (Homo sapiens); assay: qHTS assay for inhibitors of recombinant human GCK-GKRP interaction: ADP-Glo assay (AID 743206)
# Procedure, shortened: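 GST-GCK and FLAG-GKRP (15 nM each in the dispensed mix, with 2 uM S6P) react with 0.4 mM ATP and 5 mM glucose (final) in Hepes pH 7.6 for 60 min at room temperature. ADP is measured by ADP-Glo luminescence.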
# [16] = molecular target: Tyrosine-protein kinase Yes (Homo sapiens) (UniProt P07947); assay: qHTS for small molecule inhibitors of Yes1 kinase: Primary Screen (AID 686947); note: nearly all actives have a fitted effect of over 60% in size
# Procedure, shortened: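 Yes1 (4 nM) preincubated 20 min with compound, then 60 min room-temperature reaction with 0.1 mM ATP and 0.3 mg/mL poly(E4Y) in pH 7.5 Tris, 10 mM MgCl2. ADP measured by ADP-Glo luminescence, normalised to enzyme/no-enzyme controls.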
# [17] = qHTS for small molecule inhibitors of Yes1 kinase: Counter Assay (AID 686950);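 note: no kinase present so only ADP-Glo detection of a fixed ADP amount is tested; luminescence from ADP-Glo reporting ADP in a fixed ATP and ADP mixture; series mostly up to about 77 µM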
# Procedure, shortened: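 Enzyme-free ADP-Glo interference check: compounds were preincubated 20 min in buffer, then an ATP/ADP mix (0.08 mM ATP, 0.02 mM ADP final) was added for 60 min at room temperature before two-step ADP-Glo luminescence detection.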
# [18] = qHTS assay to identify small molecules that stimulate interleukin-8 (IL-8) secretion (AID 651758; active = well fitted activation curve with a large enough effect in the signal ratio; the % refers to the signal ratio)
# Procedure, shortened: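 THP-1, 2000 cells/well; cpd 16 h, 37 C; add cryptate + XL665 anti-IL-8 Abs; RT 1-3 h; TR-FRET read.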
# [19] = qHTS for Inhibitors of Ubiquitin-specific Protease USP2a Using CHOP2 as the Reporter: K633 Counterscreen (AID 652168); note: series mostly up to about 57 µM
# Procedure, shortened: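 Cell-free interference counterscreen without USP2a: compounds pinned into enzyme-free buffer (20 mM Tris pH 8, 2 mM beta-mercaptoethanol, 0.05% Chaps), then DiUb K48-4IQF substrate added (100 nM stock); fluorescence read kinetically, Ex 525/Em 598.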
# [20] = qHTS for Inhibitors of Ubiquitin-specific Protease USP2a Using CHOP2 as the Reporter: Cytotox Assay (AID 652170); note: series mostly up to about 46 µM; nearly all actives have a fitted effect of over 70% in size
# Procedure, shortened: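 HCT116 human colon cancer cells, 600 per well in DMEM with 10% FBS, exposed to compounds for 72 hr at 37 deg C. ATP measured by CellTiter-Glo luminescence, normalized to DMSO cells and no-cell background.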
# Chain of Tyrosine-protein kinase Yes (Homo sapiens) (P07947 whole entry, looked up): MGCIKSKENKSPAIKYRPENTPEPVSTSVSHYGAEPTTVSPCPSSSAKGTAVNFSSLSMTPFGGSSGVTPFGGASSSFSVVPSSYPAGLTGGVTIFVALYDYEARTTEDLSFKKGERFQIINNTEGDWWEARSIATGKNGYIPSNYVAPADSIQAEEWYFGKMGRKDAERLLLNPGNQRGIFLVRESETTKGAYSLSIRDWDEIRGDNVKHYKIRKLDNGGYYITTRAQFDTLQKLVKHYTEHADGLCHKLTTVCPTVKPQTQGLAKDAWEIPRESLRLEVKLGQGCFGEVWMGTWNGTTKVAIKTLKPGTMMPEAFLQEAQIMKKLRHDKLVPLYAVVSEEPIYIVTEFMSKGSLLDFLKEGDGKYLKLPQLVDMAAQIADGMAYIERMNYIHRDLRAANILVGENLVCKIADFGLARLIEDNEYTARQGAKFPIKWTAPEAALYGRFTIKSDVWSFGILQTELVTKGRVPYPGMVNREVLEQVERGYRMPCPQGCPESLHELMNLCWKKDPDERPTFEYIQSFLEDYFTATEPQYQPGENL
# T1 sequence (P35557 whole entry, looked up): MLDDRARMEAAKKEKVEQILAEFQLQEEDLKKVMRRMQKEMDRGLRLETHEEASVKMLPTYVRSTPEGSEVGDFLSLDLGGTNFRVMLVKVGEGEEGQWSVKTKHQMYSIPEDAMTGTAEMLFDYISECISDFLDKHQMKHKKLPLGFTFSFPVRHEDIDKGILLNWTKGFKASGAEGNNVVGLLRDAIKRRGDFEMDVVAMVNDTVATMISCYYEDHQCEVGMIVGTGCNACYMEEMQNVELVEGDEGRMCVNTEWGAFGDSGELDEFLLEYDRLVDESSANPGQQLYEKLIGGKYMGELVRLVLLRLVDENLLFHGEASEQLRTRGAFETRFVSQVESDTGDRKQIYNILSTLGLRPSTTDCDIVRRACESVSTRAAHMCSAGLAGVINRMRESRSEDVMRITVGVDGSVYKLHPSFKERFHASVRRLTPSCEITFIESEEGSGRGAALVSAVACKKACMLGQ
# T1 sequence (Q14397 whole entry, looked up): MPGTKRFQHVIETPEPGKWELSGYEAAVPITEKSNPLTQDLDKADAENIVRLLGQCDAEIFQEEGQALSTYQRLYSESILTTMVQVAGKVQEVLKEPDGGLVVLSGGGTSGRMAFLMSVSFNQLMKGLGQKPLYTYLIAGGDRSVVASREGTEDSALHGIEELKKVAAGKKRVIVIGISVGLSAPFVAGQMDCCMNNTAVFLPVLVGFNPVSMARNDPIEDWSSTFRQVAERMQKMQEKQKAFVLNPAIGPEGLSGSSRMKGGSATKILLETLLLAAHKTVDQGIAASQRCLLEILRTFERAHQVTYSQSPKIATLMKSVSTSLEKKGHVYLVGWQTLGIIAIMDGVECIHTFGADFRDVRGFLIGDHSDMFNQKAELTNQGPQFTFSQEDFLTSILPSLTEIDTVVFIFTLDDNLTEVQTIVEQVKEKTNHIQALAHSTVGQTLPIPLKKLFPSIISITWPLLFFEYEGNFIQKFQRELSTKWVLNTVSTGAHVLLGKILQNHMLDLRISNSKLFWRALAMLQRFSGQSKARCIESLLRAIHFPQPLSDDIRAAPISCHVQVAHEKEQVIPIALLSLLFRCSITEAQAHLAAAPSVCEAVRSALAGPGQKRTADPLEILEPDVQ
# Chain of Nuclear receptor ROR-gamma (Homo sapiens) (P51449 whole entry, looked up): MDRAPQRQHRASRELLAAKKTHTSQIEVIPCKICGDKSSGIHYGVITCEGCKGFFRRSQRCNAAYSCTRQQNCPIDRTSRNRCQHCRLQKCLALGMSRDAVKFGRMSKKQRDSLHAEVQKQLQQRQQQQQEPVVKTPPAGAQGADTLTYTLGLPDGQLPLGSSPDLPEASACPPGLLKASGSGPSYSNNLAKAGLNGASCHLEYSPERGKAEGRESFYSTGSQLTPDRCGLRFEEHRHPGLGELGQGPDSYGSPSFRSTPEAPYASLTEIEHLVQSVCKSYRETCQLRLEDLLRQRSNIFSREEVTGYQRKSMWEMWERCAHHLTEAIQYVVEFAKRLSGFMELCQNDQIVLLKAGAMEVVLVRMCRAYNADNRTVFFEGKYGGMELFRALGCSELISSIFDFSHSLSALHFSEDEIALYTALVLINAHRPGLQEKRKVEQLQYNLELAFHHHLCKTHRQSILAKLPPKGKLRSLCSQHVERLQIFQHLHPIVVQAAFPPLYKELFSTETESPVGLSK
# Chain of Tumor necrosis factor (Homo sapiens) (P01375 whole entry, looked up): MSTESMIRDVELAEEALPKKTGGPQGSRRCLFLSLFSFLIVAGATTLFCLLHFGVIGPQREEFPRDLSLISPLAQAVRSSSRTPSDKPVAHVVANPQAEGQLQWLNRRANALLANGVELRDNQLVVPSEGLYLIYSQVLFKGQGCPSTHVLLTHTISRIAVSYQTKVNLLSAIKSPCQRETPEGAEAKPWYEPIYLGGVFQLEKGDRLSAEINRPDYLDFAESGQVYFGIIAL
# Chain of Peroxisome proliferator-activated receptor alpha (Homo sapiens) (Q07869 whole entry, looked up): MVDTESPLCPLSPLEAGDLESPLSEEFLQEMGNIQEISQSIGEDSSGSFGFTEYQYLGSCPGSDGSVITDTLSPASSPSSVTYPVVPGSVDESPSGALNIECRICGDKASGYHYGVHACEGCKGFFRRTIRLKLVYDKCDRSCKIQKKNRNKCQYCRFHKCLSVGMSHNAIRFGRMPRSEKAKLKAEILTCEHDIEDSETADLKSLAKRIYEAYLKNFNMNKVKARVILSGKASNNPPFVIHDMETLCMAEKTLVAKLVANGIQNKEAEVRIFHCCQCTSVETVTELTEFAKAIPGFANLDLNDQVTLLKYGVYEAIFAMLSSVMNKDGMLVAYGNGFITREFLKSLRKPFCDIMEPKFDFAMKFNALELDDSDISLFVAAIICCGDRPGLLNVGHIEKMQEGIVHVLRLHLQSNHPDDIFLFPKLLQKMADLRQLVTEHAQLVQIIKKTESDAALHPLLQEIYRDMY
smiles,measurement,setting,value
O=C(N[C@H](CO)[C@H](O)c1ccc([N+](=O)[O-])cc1)C(Cl)Cl,Potency,[1],inactive
same,Potency,[2],inactive
same,outcome,[3],inactive
same,activation,[4],2.18% and 1.42%
same,max response,[5],0.618% and -1.35%
same,Potency,[6],inactive
same,outcome,[7],inactive
same,Potency,[8],inactive
same,max response,[9],3.1% and 1.36%
same,max response,[10],-4.26% and -6.91%
same,max response,[11],-6.51% and -1.46%
N[C@@H](Cc1ccc(O)c(O)c1)C(=O)O,activation,[4],2.04%
same,max response,[5],-1.63%
same,outcome,[12],inactive
same,outcome,[13],inactive
same,max response,[9],13.2%
same,outcome,[14],inactive
same,outcome,[15],inactive
same,max response,[10],20.2%
same,max response,[11],4.23%
O=C(O)c1cc(=O)[nH]c(=O)[nH]1,outcome,[3],inactive
same,activation,[4],0.283%
same,max response,[5],-0.877%
same,Potency,[6],inactive
same,outcome,[7],inactive
same,Potency,[8],inactive
same,max response,[9],16.2%
same,max response,[10],-0.993%
same,max response,[11],-10.9%
COc1cc([C@@H]2c3cc4c(cc3[C@H](O)[C@H]3COC(=O)[C@H]23)OCO4)cc(OC)c1OC,outcome,[16],inactive
same,outcome,[17],inactive
CC[C@H](C)C(=O)O[C@H]1C[C@@H](C)C=C2C=C[C@H](C)[C@H](CC[C@@H]3C[C@@H](O)CC(=O)O3)[C@H]21,Potency,[2],inactive
same,outcome,[3],inactive
same,activation,[4],-1.02%
same,max response,[5],1.65%
same,Potency,[6],4.73 µM (active)
same,outcome,[7],inactive
same,max response,[9],-3.79%
same,max response,[10],4.74%
same,max response,[11],-9.34%
COc1cc2nc(N3CCCN(C)CC3)nc(NC3CCN(Cc4ccccc4)CC3)c2cc1OC,outcome,[16],inactive
same,outcome,[17],inactive
same,outcome,[12],inactive
same,outcome,[13],inactive
same,outcome,[14],inactive
same,outcome,[15],inactive
same,Potency,[10],1.18 µM (active)
Cc1noc(NS(=O)(=O)c2ccc(N)cc2)c1C,outcome,[3],inactive
same,activation,[4],0.11% and 1.55%
same,max response,[5],0.0609% and -2.74%
same,outcome,[7],inactive
same,Potency,[8],inactive
same,max response,[9],-4.33% and -0.699%
same,max response,[10],-10.4% and -5.26%
same,max response,[11],-2.22% and 5.06%
CC(=O)CC(c1ccccc1)c1c(O)c2ccccc2oc1=O (configuration not stated),max response,[5],-0.925%
same,outcome,[7],inactive
same,max response,[9],12%
same,max response,[11],0.884%
C[C@]12C=CC(=O)C=C1CC[C@@H]1[C@@H]2C(=O)C[C@@]2(C)[C@H]1CC[C@]2(O)C(=O)CO,Potency,[1],inactive
same,Potency,[2],inactive
same,outcome,[3],inactive
same,activation,[4],-0.111%
same,max response,[5],-2.07%
same,Potency,[6],inactive
same,outcome,[7],inactive
same,Potency,[8],inactive
same,max response,[9],1.48%
same,max response,[10],18%
same,max response,[11],0.765%
S=P(N1CC1)(N1CC1)N1CC1,activation,[4],0.0951%
same,max response,[5],-1.18%
same,outcome,[7],inactive
same,max response,[9],-3.97%
same,max response,[10],9.1% and 8.65%
same,max response,[11],-14.8%
NNC(=O)c1ccncc1,Potency,[1],inactive
same,Potency,[2],inactive
same,outcome,[3],inactive
same,outcome,[18],inactive
same,activation,[4],4.86%
same,max response,[5],-1.45%
same,Potency,[6],inactive
same,outcome,[7],inactive
same,Potency,[8],inactive
same,max response,[9],-4.52%
same,max response,[10],-1.22%
same,max response,[11],-4%
CCN(CC)CCn1c(=O)c(Cc2ccc(OC)cc2)nc2ccccc21,outcome,[16],inactive
same,outcome,[17],inactive
same,outcome,[12],inactive
same,outcome,[13],inactive
same,outcome,[14],inactive
same,outcome,[15],inactive
same,max response,[10],-7.99%
Cc1cc(NS(=O)(=O)c2ccc(N)cc2)no1,outcome,[3],inactive
same,activation,[4],-0.784%
same,max response,[5],-1.17%
same,Potency,[6],inactive
same,outcome,[19],inactive
same,outcome,[20],inactive
same,outcome,[7],inactive
same,Potency,[8],inactive
same,max response,[9],3.89%
same,max response,[10],-4.78%
same,max response,[11],-9.46%
CN(C)c1ccc(C(=C2C=CC(=[N+](C)C)C=C2)c2ccc(N(C)C)cc2)cc1,Potency,[1],668 nM (active)
same,Potency,[2],1.19 µM (active)
same,activation,[4],-11.2% and -3.03%
same,max response,[5],-11.8% and -11.3%
same,Potency,[6],2.37 µM (active)
same,outcome,[7],inactive
same,Potency,[8],10.6 µM (active)
same,Potency,[9],25.1 µM (active) and 12.6 µM (active)
same,Potency,[10],7.08 µM (active)
same,Potency,[11],14.1 µM (active) and 11.2 µM (active)
Cc1ccc(S(=O)(=O)N[C@@H](Cc2ccccc2)C(=O)CCl)cc1,outcome,[12],inactive
same,outcome,[13],inactive
same,outcome,[14],inactive
same,outcome,[15],inactive
same,max response,[10],11.5%
CC(C)(C)C(=O)OCOP(=O)(COCCn1cnc2c(N)ncnc21)OCOC(=O)C(C)(C)C,max response,[10],4.48%
CC1=C(C(=O)O)N2C(=O)[C@@H](NC(=O)C(N)c3ccccc3)[C@H]2SC1 (some centres not stated),outcome,[12],inactive
same,outcome,[13],inactive
same,outcome,[14],inactive
same,outcome,[15],inactive
same,max response,[10],7.37%
